About 900 (0.27%) of roughly 330,000 compounds were called active.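 How the source made its calls: active means inhibition above the campaign's mean inhibition across all tested compounds plus 3 SD (cut at about 9.9% in these data); inactive means the rest.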 What follows is part of a selection rich in actives, with near analogues and random picks from the rest.

The assay can be described thus: E. coli V3065 growth inhibition, primary screen, counter-screen for AddAB inhibitor project, absorbance, OD600 (AID 449728). Particulars: 18 h, at 11.9 µM, hits give high values.
Consider `COCCNC(=O)CN1C2CCC1CC(O)(c1cccnc1)C2` (stereo not given), for which the inhibition was -3.36% (inactive).

`O=[N+]([O-])c1cnc2ccc3ccccc3c2c1`: the inhibition is 53.1% (active).

Turning to `C/C(=N/O)c1ccc2ccc3ccccc3c2c1`, the inhibition is 1.2% (inactive).

For `O=c1[nH]c(=O)n(-c2ccc(F)cc2)c(O)c1C=NCCN1CCCCC1`, the inhibition was -0.49% (inactive).

On to `Cc1ccc(-n2c(-c3ccc([N+](=O)[O-])cc3)nc3ccccc3c2=O)cc1`, for which the inhibition is -0.79% (inactive).

Values taken from PubChem BioAssay AID449728 (The Scripps Research Institute Molecular Screening Center, 2010).
